Here are results for eleven molecules from the supplement of paper PMC8269313.

This assay concerns 4T1. The assay is described as follows: % inhibition of 4T1 cell number vs DMSO control; higher = stronger growth inhibition. The settings on record: 1 µM, 3 days. An outline of the steps: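 In 96-well imaging plates whose edge wells went unused, 3000 4T1-H2B-GFP mouse breast cancer cells per well were seeded in 2% FBS medium onto plastic, denuded lung matrix, mCAF1 fibroblast-derived matrix, Matrigel (15 μg/mL) or 0.2% gelatin. Sixteen hours on, kinase inhibitors went in at 1 μM final for 3 days before formalin fixation, DAPI staining and imaging on an INCell Analyzer 2200. Counting of GFP-positive nuclei gave cell numbers, from which percent inhibition relative to control was derived.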

The mark [1] stands for this setting: substrate: lung fibroblast-derived matrix.
[2] abbreviates: substrate: mCAF1 fibroblast-derived matrix.

For the molecule `COc1cc2ncnc(Nc3ccc(Oc4ccccc4)cc3)c2cc1OC` [Src Kinase Inhibitor I], the “% inhibition of 4T1 cell number” value by setting is: (substrate: Matrigel) -19.5%; (substrate: gelatin) -6.86%; under setting [1], -13.5%; under setting [2], 32.6%; (substrate: plastic) -35.4%.

For `N#C/C(=C(/N)Sc1ccccc1N)c1cccc(C(O)c2ccncc2)c1` (stereo not given) [MEK Inhibitor I], the “% inhibition of 4T1 cell number” value (substrate: Matrigel) was -42.3%; the “% inhibition of 4T1 cell number” value (substrate: gelatin) turned out to be 30.7%; the “% inhibition of 4T1 cell number” value under setting [1] was 50.2%; the “% inhibition of 4T1 cell number” value under setting [2] is 40.9%; the “% inhibition of 4T1 cell number” value (substrate: plastic) is -71.7%.

As to `O=C1NC(=O)c2c1c1c3ccccc3[nH]c1n1cncc21` [Isogranulatimide], the “% inhibition of 4T1 cell number” value runs as follows: (substrate: Matrigel) -41.6%; (substrate: gelatin) -25.6%; under setting [1], -7.38%; under setting [2], 9.11%; (substrate: plastic) -78.2%.

Turning to `Cc1ncc2ccccc2c1C#N` [4-Cyano-3-methylisoquinoline], the “% inhibition of 4T1 cell number” value (substrate: Matrigel) was determined as 48.6%; the “% inhibition of 4T1 cell number” value (substrate: gelatin) was 52.6%; the “% inhibition of 4T1 cell number” value under setting [1] was -13.2%; the “% inhibition of 4T1 cell number” value under setting [2] was -46.1%; the “% inhibition of 4T1 cell number” value (substrate: plastic) is 56.8%.

For the molecule `O=c1cc(N2CCOCC2)oc2c1ccc1ccccc12` [DNA-PK Inhibitor II], the “% inhibition of 4T1 cell number” value is 9.66% (substrate: Matrigel); -23.4% (substrate: gelatin); 34.1% under setting [1]; -9.82% under setting [2]; -13% (substrate: plastic).

For `CC(=O)O/N=C1/C(c2c(O)[nH]c3cc(Br)ccc23)=Nc2ccccc21` [GSK-3 Inhibitor X], the “% inhibition of 4T1 cell number” value was -22.6% (substrate: Matrigel); 52.7% (substrate: gelatin); -8.8% under setting [1]; 59.3% under setting [2]; 58.1% (substrate: plastic).

For `Nc1nc(Nc2ccc(S(N)(=O)=O)cc2)nn1C(=S)Nc1c(F)cccc1F` [Cdk1/2 Inhibitor III], the “% inhibition of 4T1 cell number” value was 90.1% (substrate: Matrigel); 90% (substrate: gelatin); 1.23% under setting [1]; 97.8% under setting [2]; 95.5% (substrate: plastic).

In the case of `O=C(Nc1cccc(Nc2nccc(Nc3cccc(C(F)(F)F)c3)n2)c1)C1CC1` [Aurora Kinase Inhibitor III], the “% inhibition of 4T1 cell number” value turned out to be 54.8% (substrate: Matrigel); 74.5% (substrate: gelatin); 97.8% under setting [1]; 15% under setting [2]; 63.6% (substrate: plastic).

Regarding `C[S+]([O-])c1ccc(-c2nc(-c3ccc(F)cc3)c(-c3ccncc3)[nH]2)cc1` (stereo not given), the “% inhibition of 4T1 cell number” value reads like this: (substrate: Matrigel) 28.8%; (substrate: gelatin) 44.4%; under setting [1], 99.2%; under setting [2], 14.9%; (substrate: plastic) 23.3%.

For `CCN(CC)CCNC(=O)c1c(C)[nH]c(/C=C2\C(=O)Nc3ccc(Cl)cc32)c1C`, the “% inhibition of 4T1 cell number” value is 62.3% (substrate: Matrigel); 70% (substrate: gelatin); -10.6% under setting [1]; 52.4% under setting [2]; 74.3% (substrate: plastic).

On to `COc1cc2ncn(-c3cc(OCc4ccccc4S(C)(=O)=O)c(C#N)s3)c2cc1OC` [IKK-3 Inhibitor IX], for which the “% inhibition of 4T1 cell number” value reads like this: (substrate: Matrigel) -14.6%; (substrate: gelatin) -1.27%; under setting [1], 1.67%; under setting [2], 6.5%; (substrate: plastic) -26.7%.
